Assay [1] is described as follows: qHTS assay for small molecules that induce genotoxicity in human embryonic kidney cells expressing luciferase-tagged ATAD5 (AID 651632). Also: nearly all actives have a fitted effect of over 15% in size. Also: potency is read from the fitted curve at half-maximal effect. A digest of the protocol:
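DMSO vehicle served as the control. HEK293T reporter cells, 16 hr at 37C, then 30 min Amplite at room temperature; ATAD5 induction is measured as luciferase activity.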

Assay [2] in a line: qHTS assay for small molecule agonists of the p53 signaling pathway - cell viability (AID 651633; calls by dose curve; also: nearly all actives have a fitted effect of over 30% in size; also: potency is read from the fitted curve at half-maximal effect). A digest of the protocol: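 Viability counter-read: CellTiter-Glo luminescence (30 min, room temperature) in the same p53RE-bla plates. These plates had been exposed to compounds for 16 h at 37 C.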
On the technique in general: In qHTS, concentration-response curves come from the screen itself.

A short description of assay [3]: qHTS assay for small molecules that induce genotoxicity in human embryonic kidney cells expressing luciferase-tagged ATAD5 - cell viability (AID 651634; calls by dose curve; also: nearly all actives have a fitted effect of over 25% in size). A digest of the protocol:
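Here HEK293T cells with the ATAD5 luciferase reporter are incubated with test compounds for 15.5 hr, and cytotoxicity is then gauged by measuring protease activity in live cells using fluorescence.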

Assay [4] is described as follows: qHTS assay for small molecule disruptors of the mitochondrial membrane potential - cell viability (AID 720634; calls by dose curve; also: nearly all actives have a fitted effect of over 20% in size; also: potency is read from the fitted curve at half-maximal effect). A digest of the protocol: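 Viability of HepG2 cells is scored from ATP content by luminescence; cells are exposed to compound for 1 hr at 37 C and 5% CO2, then dosed with m-MPI dye before the CellTiter-Glo reagent.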
Assay [5] in a line: qHTS assay for small molecule disruptors of the mitochondrial membrane potential (AID 720635). Also: potency is read from the fitted curve at half-maximal effect. A digest of the protocol: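 Mitochondrial membrane potential tracked with Mito-MPS dye, red aggregates (ex 540/em 590 nm) against green monomers (ex 490/em 535 nm). Compound treatment 1 hr at 37C, dye 30 min in HepG2.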
Assay [6] can be described thus: qHTS assay to test for compound auto fluorescence at 460 nm (blue) in HEK293 cells (AID 720678). A digest of the protocol: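 Auto fluorescence in the blue band was quantified as triamterene equivalency. HEK293 cells were seeded at 2,000/well, dosed after a 4-5 hr attachment, and kept overnight at 37C before the 405/460 nm reading.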
Assay [7] can be described thus: qHTS assay to test for compound auto fluorescence at 590 nm (red) in HEK293 cells (AID 720679). A digest of the protocol: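 Autofluorescence equivalency to Rose Bengal sodium, 540/590nm, in HEK293 cells exposed overnight to 23 nL compound per well.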
Assay [8] in a line: qHTS assay to test for compound auto fluorescence at 535 nm (green) in HEK293 cells (AID 720680).
Assay [9] can be described thus: qHTS assay to test for compound auto fluorescence at 460 nm (blue) in HEK293 cell free culture (AID 720681). A digest of the protocol: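 Blue fluorescence (Ex 405/Em 460 nm, triamterene-equivalent) was read immediately after pin transfer of compound or DMSO into medium (DMEM, 10% FBS) without cells.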
Assay [10] can be described thus: qHTS assay to test for compound auto fluorescence at 535 nm (green) in HEK293 cell free culture (AID 720682). A digest of the protocol: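 DMEM + 10% FBS, cell-free; cpd or DMSO pinned in; Ex485/Em535 read; output as fluorescein-equivalent signal.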
Assay [11] is described as follows: qHTS assay to test for compound auto fluorescence at 590 nm (red) in HEK293 cell free culture (AID 720683). A digest of the protocol: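 Red-channel autofluorescence of compounds in culture medium (DMEM, 10% FBS), no cells, measured at 540/590 nm. Rose Bengal sodium is the reference fluorophore for equivalence.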
Assay [12] is described as follows: qHTS assay to test for compound auto fluorescence at 590 nm (red) in HepG2 cell free culture (AID 720684). A digest of the protocol: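 Cell-free; medium MEM + 10% FBS; compound or DMSO added by pintool; read Ex 540/Em 590 nm; Rose Bengal sodium as red reference fluorophore.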
Assay [13] in a line: qHTS assay to test for compound auto fluorescence at 460 nm (blue) in HepG2 cell free culture (AID 720685). A digest of the protocol: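 Cell-free plates of MEM plus 10% FBS received 23 nL compound or DMSO vehicle; blue-channel (405/460 nm) intensity scored against triamterene as reference fluorophore.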
Assay [14] in a line: qHTS assay to test for compound auto fluorescence at 535 nm (green) in HepG2 cell free culture (AID 720686).
A short description of assay [15]: qHTS assay to test for compound auto fluorescence at 460 nm (blue) in HepG2 cells (AID 720687). A digest of the protocol: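 Blue-channel autofluorescence (Ex/Em 405/460 nm, triamterene-equivalent) was measured after 1 hr compound exposure at 37 C, 5% CO2. Cells were HepG2, plated overnight at 37 C in MEM plus 10% FBS.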
Assay [16] deals with Glucocorticoid receptor (Homo sapiens) (UniProt P04150). The assay can be described thus: qHTS assay to identify small molecule agonists of the glucocorticoid receptor (GR) signaling pathway (AID 720691; active = well fitted activation curve with a large enough effect in the signal ratio in the repeat runs, not every such curve was filed as active; the % refers to the signal ratio). A digest of the protocol:
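Compounds in DMSO, alongside positive controls, were added to GR-bla HeLa reporter cells and incubated 18 h at 37 C; GRE-driven beta-lactamase was detected by fluorescence after 2 h with FRET substrate at room temperature.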

Assay [17] has the same target. The experiment in a line: qHTS assay to identify small molecule antagonists of the glucocorticoid receptor (GR) signaling pathway (AID 720692; active = well fitted inhibition curve with a large enough effect in the signal ratio in the repeat runs, not every such curve was filed as active; the % refers to the signal ratio; also: potency is read from the fitted curve at half-maximal effect). A digest of the protocol:
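In a 1536-well cell format, compounds were added 4 h after seeding GR-bla HeLa cells, together with dexamethasone at 5 nM final; reporter activity was measured by FRET-substrate fluorescence following 18 h at 37 C.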

Assay [18] can be described thus: qHTS assay to test for compound auto fluorescence at 590 nm (red) in HepG2 cells (AID 720674). A digest of the protocol:
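Red autofluorescence (Ex/Em 540/590 nm, Rose Bengal sodium equivalents) was measured in HepG2 cells, 2,000 per well in MEM plus 10% FBS, plated overnight at 37 C. Readings were taken 1 hr after adding 23 nL compound or DMSO, at 37 C and 5% CO2.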

Assay [19] is described as follows: qHTS assay to test for compound auto fluorescence at 535 nm (green) in HepG2 cells (AID 720675).
A short description of assay [20]: qHTS assay for small molecule agonists of the p53 signaling pathway (AID 651631; calls by dose curve; also: nearly all actives have a fitted effect of over 15% in size). A digest of the protocol: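 Testing took place in human colorectal HCT-116 cells with stable p53RE-driven beta-lactamase. After 16 h of compound exposure at 37 °C, a FRET substrate was added and fluorescence recorded 2 h later.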

Where “and” joins values, the source holds several entries; their conditions need not be identical. Equal entries are not always repeated. Inconclusive results are not listed. Some compounds were tested as several samples or in several runs, with calls that do not always agree. Calls of active or inactive are those of the source. Unless noted, calls follow the shape of the dose curve; as a rule, active = well fitted curve in the direction sought with a large enough effect in the repeat runs; inconclusive = weak or mixed curves; inactive = no such curve, though single readings can be large; an effect the other way counts as inactive or inconclusive.

Glucocorticoid receptor (Homo sapiens), sequence (P04150 whole entry, looked up): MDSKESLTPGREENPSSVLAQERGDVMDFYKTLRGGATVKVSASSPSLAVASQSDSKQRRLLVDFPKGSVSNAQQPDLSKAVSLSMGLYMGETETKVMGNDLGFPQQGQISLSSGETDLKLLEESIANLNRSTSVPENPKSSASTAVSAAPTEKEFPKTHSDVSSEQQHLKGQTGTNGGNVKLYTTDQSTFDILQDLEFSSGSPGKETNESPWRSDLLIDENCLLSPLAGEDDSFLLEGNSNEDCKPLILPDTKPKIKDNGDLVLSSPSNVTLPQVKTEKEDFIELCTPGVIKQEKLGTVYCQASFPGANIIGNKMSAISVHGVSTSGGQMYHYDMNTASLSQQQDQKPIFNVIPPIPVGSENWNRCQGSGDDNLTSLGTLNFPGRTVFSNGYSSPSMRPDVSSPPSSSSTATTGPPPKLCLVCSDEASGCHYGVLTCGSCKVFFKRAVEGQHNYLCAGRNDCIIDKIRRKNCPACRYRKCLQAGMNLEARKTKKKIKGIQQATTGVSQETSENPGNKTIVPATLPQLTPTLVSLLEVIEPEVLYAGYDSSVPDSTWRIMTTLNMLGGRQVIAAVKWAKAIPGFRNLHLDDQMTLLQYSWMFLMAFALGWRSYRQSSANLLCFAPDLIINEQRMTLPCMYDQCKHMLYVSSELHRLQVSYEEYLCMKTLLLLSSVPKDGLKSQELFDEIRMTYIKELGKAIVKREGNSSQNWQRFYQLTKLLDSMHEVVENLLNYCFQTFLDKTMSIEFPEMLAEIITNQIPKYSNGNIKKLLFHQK

For the molecule `O=C(CCl)c1ccccc1`, the Potency is 68.6 µM (active) in assay [1]; “inactive and 54.9 µM (active)” in assay [17]. The Potency entry in [2], in [3], in [4], in assay [5] and in assay [16] was “inactive” each time. The result in assay [6], in assay [7], in assay [8], in [9], in assay [10] and in [11] was inactive. The molecule was called inactive in assay [12], in [13], in [14] and in [15].

Turning to `N#CCCCl`, the Potency entry in assay [1], in [2], in assay [3], in assay [4], in assay [5] and in assay [17] was “inactive” each time. For the same molecule, the outcome in assay [18], in assay [19], in [6], in assay [7], in [10] and in assay [11] was inactive. In addition, the molecule was called inactive in assay [12], in assay [13], in assay [14] and in [15].

As for `CC(C)Oc1cc(-n2nc(C(C)(C)C)oc2=O)c(Cl)cc1Cl`, the Potency result in assay [1], in [2], in assay [3] and in assay [16] was “inactive” in each case. In addition, the Potency was 12 µM (active) and 54.5 µM (active) in assay [4]; 24 µM (active) and 43.3 µM (active) in assay [5]. Moreover, the outcome in assay [18], in [19], in assay [6], in [7], in assay [8] and in [10] was inactive. Also, the result in assay [11], in assay [12], in [13], in assay [14] and in assay [15] was inactive.

For `O=P(Oc1ccccc1)(Oc1ccccc1)Oc1ccccc1`, the Potency result in assay [1], in assay [2], in assay [3] and in assay [17] was “inactive” in each case. For the same molecule, the Potency in assay [4] was 13.6 µM (active); in assay [5], 242 nM (active) and 1.22 µM (active). The result in assay [19], in [6], in assay [7], in assay [8], in assay [9] and in assay [10] was inactive. In addition, the call in assay [11], in assay [12], in assay [13], in [14] and in assay [15] was inactive.

For `NNC(=S)NN`, the Potency entry in [1], in [2], in assay [3], in assay [4] and in [5] was “inactive” in each case. Also, the molecule was classed as inactive in assay [6], in assay [7], in assay [8], in [9], in assay [10] and in assay [11]. The molecule was called inactive in assay [12], in [13], in assay [14] and in [15].

Take `Oc1ccc(-c2ccccc2)cc1`: the Potency entry in [1], in assay [2], in assay [3] and in [16] was “inactive” throughout. The Potency in [4] was 53.8 µM (active) and 48.6 µM (active); in assay [5], 24 µM (active) and 13.7 µM (active). Also, the outcome in assay [18], in assay [19], in [6], in assay [7], in [8] and in assay [10] was inactive. The call in assay [11], in assay [13], in [14] and in [15] was inactive.

In the case of `O=S(=O)(Oc1ccc(Cl)cc1)c1ccc(Cl)cc1`, the Potency entry in assay [1], in [2], in assay [3], in [4] and in assay [16] was “inactive” in each case. In addition, in assay [5], the Potency is 31 µM (active) and 12.2 µM (active). Also, the call in assay [19], in [6], in [7], in [8], in assay [10] and in assay [11] was inactive. For the same molecule, the outcome in assay [12], in assay [13], in [14] and in assay [15] was inactive.

With `C#CCOS(=O)OC1CCCCC1Oc1ccc(C(C)(C)C)cc1` (stereo not given), the Potency result in assay [1], in assay [2], in assay [3] and in assay [16] was “inactive” in each case. Besides, the Potency result in [4] is “inactive and 3.86 µM (active)”; in assay [5] it was 15.4 µM (active) and 24.3 µM (active); in [17] it was 43.7 µM (active). Moreover, the molecule was classed as inactive in [18], in assay [19], in assay [6], in [7], in assay [10] and in [11]. Also, the result in assay [13], in [14] and in assay [15] was inactive.

Take `CCCCN(CCCC)N=O`: the Potency entry in assay [1], in assay [2], in assay [3], in assay [4], in [5] and in assay [16] was “inactive” each time. In addition, the Potency result in assay [17] is “inactive”. Also, the molecule was called inactive in [6], in assay [7], in assay [8], in assay [9], in [10] and in assay [11]. Also, the result in [13], in assay [14] and in assay [15] was inactive.

`Oc1cc(Cl)ccc1Oc1ccc(Cl)cc1Cl`: the Potency result in [20] and in assay [1] was “inactive” each time. Moreover, the Potency is 3.95 µM (active) in assay [2]; 11.1 µM (active) in assay [4]; 4.22 µM (active) and 352 nM (active) in assay [5]. Also, the call in [18], in [19], in assay [6], in [7], in assay [9] and in assay [10] was inactive. Besides, the molecule was classed as inactive in [11], in [13], in [14] and in [15].

With `O=C(NC(=O)c1c(F)cccc1F)Nc1ccc(Cl)cc1`, the Potency entry in assay [1], in assay [2], in [3], in assay [4] and in assay [5] was “inactive” in each case. Besides, the outcome in assay [18], in assay [19], in assay [6], in assay [7], in assay [8] and in assay [10] was inactive. Besides, the molecule was classed as inactive in assay [11], in assay [12], in [13], in assay [14] and in assay [15].

For the molecule `CC(C)(c1cc(Cl)c(O)c(Cl)c1)c1cc(Cl)c(O)c(Cl)c1`, the Potency result in [1], in [3], in assay [4] and in [16] was “inactive” throughout. In addition, the Potency was 61.1 µM (active) in [2]; 2.43 µM (active) and 2.73 µM (active) in [5]; 12.3 µM (active) and 6.92 µM (active) in assay [17]. For the same molecule, the result in assay [19], in assay [6], in assay [7], in [8], in [9] and in assay [10] was inactive. The molecule was classed as inactive in assay [11], in [12], in assay [13], in assay [14] and in [15].
